For nine compounds, composite z-score and z-score results are on record in PubChem BioAssay.

Test [1] is described as follows: small molecules captured by biotinylated probe aFSTL3 – biochemical, small-molecule microarray, fluorescence 635/667, stem cell growth factor project, primary screen (AID 1064).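 Further: measures binding of the biotinylated anti-FSTL3 antibody to printed compounds.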 To be noted: higher = more signal.
Test [2] is described as follows: binders from COS7 lysate, DM2A8 probe, primary screen, torsin A project, cell lysate, small-molecule microarray, fluorescence 635/667 (AID 1065). The settings on record: higher = more signal, COS7 lysate expressing mutant human TOR1A.
A short description of test [3]: small molecules captured by biotinylated probe aFGF2 – biochemical, small-molecule microarray, fluorescence 635/667, stem cell growth factor project, primary screen (AID 1067).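 Further: measures binding of biotinylated aFGF2 protein to printed compounds on slides; z-score merges feature fluorescence and signal-to-noise across triplicate slides.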 To be noted: higher = more signal.
A short description of test [4]: small molecules captured by biotinylated probe aFGF10 – biochemical, small-molecule microarray, fluorescence 635/667, stem cell growth factor project, primary screen (AID 1071).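 Further: score merges 667 nm spot intensity and signal to noise from triplicate slides.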 To be noted: higher = more signal.
The target in test [5] is Neurogenic locus notch homolog protein 2 (Homo sapiens) (UniProt Q04721). Description: small molecules binding Notch2 protein – biochemical, small-molecule microarray, 635 nm fluorescence, stem cell growth factors, primary screen (AID 1073). To be noted: higher = more signal.
Test [6] has as its target Pro-neuregulin-1, membrane-bound isoform (Homo sapiens) (UniProt Q02297). Description: small molecules binding neuregulin-1 protein – biochemical, small-molecule microarray, fluorescence 635/667, psychiatric disease protein project, primary screen (AID 1075).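 Further: score combines 667 nm spot fluorescence with signal to noise.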 To be noted: NRG1 binding, 635 nm fluorescence, higher = more signal.
Test [7] deals with Neuregulin-1 EGF-like domain. Description: small molecules binding NRG1 EGF domain – biochemical, small-molecule microarray, 635 nm fluorescence, primary screen (AID 1081).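 Further: binding of the protein to compounds printed on small-molecule microarray slides.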 To be noted: higher = more signal.
Test [8] is described as follows: FRG1 expression reporter modulators in myotubes – cell-based, C2C12 myotubes, firefly/Renilla luciferase, luminescence, FRG1 inhibition for FSHD, primary screen (AID 1084). To be noted: FRG1 promoter luciferase, higher = more signal, called active from +8 up or from −8 down.
Test [9] can be described thus: small molecules captured by biotinylated probe aFST – biochemical, small-molecule microarray, fluorescence 635/667, stem cell growth factor project, primary screen (AID 1086).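 Further: score merges 667 nm fluorescence with signal-to-noise of each printed compound spot.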 To be noted: higher = more signal.
A short description of test [10]: binders of probe aHhip on microarray, primary screen, stem cell growth factor project, biochemical, small-molecule microarray, fluorescence 635/667 (AID 1087).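 Further: score merges spot fluorescence at 667nm with spot signal to noise ratio.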 The settings on record: higher = more signal.
Test [11] has as its system PRMT1 (protein arginine N-methyltransferase 1). Description: small molecules binding arginine methyltransferase PRMT1 – biochemical, small-molecule microarray, 635 nm fluorescence, primary screen (AID 1088).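 Further: binding of Prmt1 protein to compounds spotted on small-molecule microarray slides.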 The settings on record: higher = more signal.
A short description of test [12]: growth effects on S. cerevisiae YJM789 – YJM789 clinical isolate, OD600, 24 h, basal, primary screen (AID 1089).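 Further: growth of clinical yeast isolate S. cerevisiae YJM 789 seeded 1000 cells per well; test concentration not given here.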 The settings on record: higher = more signal, called active from +8 up or from −8 down.
Test [13] is described as follows: S. pombe growth modifiers, basal conditions – strain 972, OD600, 24 h, no modulator, primary screen (AID 1090).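 Further: basal condition with compound alone and no growth modifier present; test concentration not given here.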 The settings on record: S. pombe 972 growth, higher = more signal, called active from +8 up or from −8 down.
Test [14] is described as follows: budding yeast growth modifiers under rapamycin – strain BY4716, OD600, 96 h, primary screen (AID 1091). Further: test concentration not given here. To be noted: S. cerevisiae BY4716 + rapamycin, higher = more signal, called active from +8 up or from −8 down.
Test [15] addresses Torsin-1A-interacting protein 2 (Homo sapiens) (UniProt Q8NFQ8). Description: small molecules binding lysate-expressed LULL1 – cell lysate, human LULL1 lysate, 635/667 nm fluorescence, primary screen (AID 1092).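 Further: score merges per-feature 667 nm fluorescence with signal-to-noise.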 To be noted: small-molecule microarray, hLULL1 lysate binding, 635 nm fluorescence; higher = more signal.
The nature of test [16]: optical density change of DRC41 E. coli – strain DRC41, OD650, 24 h, E. coli filamentation project, primary screen (AID 1093).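 Further: MC1000 strain lacking acrAB efflux and sulA so SOS filamentation is blocked; test concentration not given here.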 The settings on record: E. coli DRC41 growth, higher = more signal, called active from +8 up or from −8 down.
A short description of test [17]: probe aLefty2 binding to arrayed compounds – biochemical, biotinylated probe, 635/667 nm fluorescence, primary screen (AID 1094).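 Further: score merges spot fluorescence near 667 nm with spot signal-to-noise ratio.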 To be noted: small-molecule microarray, higher = more signal.
The subject of test [18] is Noggin (protein binding on small-molecule microarray). Description: small molecules binding Noggin protein – biochemical, 635/667 nm fluorescence, primary screen (AID 1095).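 Further: score merges 667 nm feature fluorescence with signal to noise over triplicate slides.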 The settings on record: 635 nm fluorescence, higher = more signal.
In test [19] the target is Neurogenic locus notch homolog protein 3 (Homo sapiens) (UniProt Q9UM47). Description: small molecules binding NOTCH3 protein – biochemical, 635/667 nm fluorescence, primary screen (AID 1096). To be noted: small-molecule microarray, 635 nm fluorescence, higher = more signal.
The nature of test [20]: probe aEGFR binding to arrayed compounds – biochemical, biotinylated probe, 635/667 nm fluorescence, primary screen (AID 1097).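 Further: probe is a biotinylated anti-EGFR antibody binding compounds printed on slides; score combines fluorescence near 667 nm and signal to noise of each spot.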 The settings on record: small-molecule microarray, higher = more signal.

The source made the active and inactive calls.

Sequence of Pro-neuregulin-1, membrane-bound isoform (Homo sapiens) (Q02297 whole entry, looked up, the tested form may be a part, canonical isoform): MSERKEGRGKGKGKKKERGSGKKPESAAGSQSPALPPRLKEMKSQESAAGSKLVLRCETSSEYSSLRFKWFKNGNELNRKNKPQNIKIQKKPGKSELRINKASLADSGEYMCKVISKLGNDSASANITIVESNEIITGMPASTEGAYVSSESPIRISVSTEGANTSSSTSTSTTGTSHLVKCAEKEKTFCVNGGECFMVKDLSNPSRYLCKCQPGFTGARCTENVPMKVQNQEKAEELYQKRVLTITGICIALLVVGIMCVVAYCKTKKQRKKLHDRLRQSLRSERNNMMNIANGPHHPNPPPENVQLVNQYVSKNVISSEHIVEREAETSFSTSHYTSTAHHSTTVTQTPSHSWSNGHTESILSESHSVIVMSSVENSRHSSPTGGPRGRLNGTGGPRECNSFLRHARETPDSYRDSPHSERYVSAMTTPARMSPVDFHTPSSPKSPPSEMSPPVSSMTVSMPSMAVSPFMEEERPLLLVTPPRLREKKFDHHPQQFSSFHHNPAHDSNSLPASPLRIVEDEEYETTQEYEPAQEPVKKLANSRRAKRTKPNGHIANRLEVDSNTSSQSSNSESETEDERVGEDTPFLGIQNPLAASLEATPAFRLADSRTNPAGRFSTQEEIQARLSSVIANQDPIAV
Sequence of Torsin-1A-interacting protein 2 (Homo sapiens) (Q8NFQ8 whole entry, looked up): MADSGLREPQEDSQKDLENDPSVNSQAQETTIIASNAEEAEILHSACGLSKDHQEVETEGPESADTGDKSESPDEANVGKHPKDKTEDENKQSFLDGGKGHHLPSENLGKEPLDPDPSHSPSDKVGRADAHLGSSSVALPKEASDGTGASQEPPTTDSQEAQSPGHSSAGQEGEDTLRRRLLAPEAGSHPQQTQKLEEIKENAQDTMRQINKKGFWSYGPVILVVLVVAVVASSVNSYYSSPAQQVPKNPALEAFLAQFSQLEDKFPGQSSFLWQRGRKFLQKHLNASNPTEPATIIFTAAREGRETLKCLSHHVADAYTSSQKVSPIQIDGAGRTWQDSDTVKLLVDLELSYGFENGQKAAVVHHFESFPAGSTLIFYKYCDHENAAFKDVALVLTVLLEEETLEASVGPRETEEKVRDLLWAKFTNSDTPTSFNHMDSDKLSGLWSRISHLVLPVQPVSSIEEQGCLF
Sequence of Neurogenic locus notch homolog protein 2 (Homo sapiens) (Q04721 whole entry, looked up, canonical isoform): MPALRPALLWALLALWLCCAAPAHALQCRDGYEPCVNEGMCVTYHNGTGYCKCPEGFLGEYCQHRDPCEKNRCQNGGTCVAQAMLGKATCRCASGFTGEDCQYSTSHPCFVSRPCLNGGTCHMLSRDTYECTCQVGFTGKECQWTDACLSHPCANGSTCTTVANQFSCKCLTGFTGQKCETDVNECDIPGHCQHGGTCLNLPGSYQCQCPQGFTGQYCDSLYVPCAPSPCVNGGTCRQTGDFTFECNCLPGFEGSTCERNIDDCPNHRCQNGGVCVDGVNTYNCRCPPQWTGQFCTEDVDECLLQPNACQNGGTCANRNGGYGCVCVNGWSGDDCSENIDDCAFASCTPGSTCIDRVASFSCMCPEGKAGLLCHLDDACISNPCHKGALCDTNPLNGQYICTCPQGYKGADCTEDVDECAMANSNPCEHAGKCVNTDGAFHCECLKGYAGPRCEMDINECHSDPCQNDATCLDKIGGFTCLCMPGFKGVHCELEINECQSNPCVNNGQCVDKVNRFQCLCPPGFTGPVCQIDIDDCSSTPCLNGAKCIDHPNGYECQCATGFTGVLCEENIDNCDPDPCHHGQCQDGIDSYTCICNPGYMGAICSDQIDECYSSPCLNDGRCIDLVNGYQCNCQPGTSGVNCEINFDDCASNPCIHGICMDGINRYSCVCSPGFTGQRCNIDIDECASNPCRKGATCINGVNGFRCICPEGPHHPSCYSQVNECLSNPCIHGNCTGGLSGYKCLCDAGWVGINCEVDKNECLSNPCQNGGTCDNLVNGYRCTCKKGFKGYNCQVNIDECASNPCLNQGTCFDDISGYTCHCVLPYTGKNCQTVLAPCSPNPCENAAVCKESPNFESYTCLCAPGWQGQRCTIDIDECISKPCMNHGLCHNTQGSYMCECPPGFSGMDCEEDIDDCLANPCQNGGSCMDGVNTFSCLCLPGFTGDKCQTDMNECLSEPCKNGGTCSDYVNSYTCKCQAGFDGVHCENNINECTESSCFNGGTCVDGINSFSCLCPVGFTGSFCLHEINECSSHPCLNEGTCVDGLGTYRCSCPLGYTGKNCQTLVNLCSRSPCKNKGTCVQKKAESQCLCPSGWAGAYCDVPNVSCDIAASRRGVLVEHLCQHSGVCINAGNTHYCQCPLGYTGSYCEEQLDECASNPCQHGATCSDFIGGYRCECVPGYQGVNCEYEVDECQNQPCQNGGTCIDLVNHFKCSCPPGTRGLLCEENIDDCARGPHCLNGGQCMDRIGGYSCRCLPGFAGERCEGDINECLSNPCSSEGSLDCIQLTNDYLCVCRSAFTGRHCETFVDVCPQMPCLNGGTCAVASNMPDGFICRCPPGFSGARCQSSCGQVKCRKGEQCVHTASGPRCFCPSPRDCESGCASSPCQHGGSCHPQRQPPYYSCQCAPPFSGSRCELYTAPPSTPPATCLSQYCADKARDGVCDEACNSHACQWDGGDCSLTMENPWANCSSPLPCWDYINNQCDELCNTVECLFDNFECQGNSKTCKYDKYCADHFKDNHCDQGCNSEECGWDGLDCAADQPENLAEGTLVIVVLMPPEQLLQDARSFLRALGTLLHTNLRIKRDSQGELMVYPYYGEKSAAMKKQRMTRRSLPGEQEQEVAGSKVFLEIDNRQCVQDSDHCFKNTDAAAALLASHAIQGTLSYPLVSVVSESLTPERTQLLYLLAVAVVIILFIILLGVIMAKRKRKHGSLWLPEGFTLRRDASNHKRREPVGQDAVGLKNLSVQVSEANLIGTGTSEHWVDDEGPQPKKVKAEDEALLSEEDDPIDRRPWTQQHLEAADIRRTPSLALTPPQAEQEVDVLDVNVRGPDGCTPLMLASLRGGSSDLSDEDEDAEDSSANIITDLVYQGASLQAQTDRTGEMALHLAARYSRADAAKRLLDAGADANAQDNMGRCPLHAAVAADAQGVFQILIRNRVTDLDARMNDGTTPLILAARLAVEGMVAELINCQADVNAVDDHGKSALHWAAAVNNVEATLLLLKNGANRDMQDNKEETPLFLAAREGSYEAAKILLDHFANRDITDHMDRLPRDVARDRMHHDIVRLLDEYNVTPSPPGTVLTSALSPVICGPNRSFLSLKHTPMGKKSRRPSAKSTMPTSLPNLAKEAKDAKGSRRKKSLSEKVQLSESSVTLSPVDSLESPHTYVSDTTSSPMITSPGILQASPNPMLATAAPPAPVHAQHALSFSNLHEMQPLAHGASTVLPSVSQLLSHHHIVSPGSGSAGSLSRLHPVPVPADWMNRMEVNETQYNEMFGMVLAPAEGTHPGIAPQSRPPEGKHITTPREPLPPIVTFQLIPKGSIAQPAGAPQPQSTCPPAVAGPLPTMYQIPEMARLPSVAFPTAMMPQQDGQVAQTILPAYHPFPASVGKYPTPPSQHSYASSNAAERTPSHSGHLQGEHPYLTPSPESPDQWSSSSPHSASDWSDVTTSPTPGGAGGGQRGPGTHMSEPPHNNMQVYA

Take `C=CCNC(=O)[C@H]1[C@@H]2C(=O)O[C@@H](c3ccccc3)[C@@H](c3ccccc3)N2[C@@H](c2ccccc2OCCO)[C@]12C(=O)N(C(=O)OCCOC)c1ccccc12`: the composite z-score is 0.041 in test [1]; 0.3 in test [2]; -0.0226 in test [3]; 0.832 in test [4]; 0.716 in [5]; 1.54 in [6]. In addition, the composite z-score in test [7] was 1.13; in [9], 0.186; in [10], 0.0623; in test [11] it was 1.51; in test [15], 2.78; in test [17], -0.196. For the same compound, the composite z-score is 0.786 in test [18], 1.12 in test [19] and -0.0828 in test [20]. Also, the z-score in [8] was -2.27 (inactive); in test [12], 1.5 (inactive); in [13], 2.05 (inactive); in test [14], 5.15 (inactive); in test [16], -0.513 (inactive).

Turning to `CN(C)CCCNC(=O)[C@@H]1c2ccccc2C(=O)N(C2Cc3ccccc3C2)[C@H]1c1ccc(CO)cc1`, the composite z-score was 0.158 in [1]; 0.345 in [2]; -0.0566 in test [3]; -0.273 in [4]; 0.175 in test [5]; 0.618 in [6]. For the same compound, the composite z-score in [7] is 0.849; in test [9], 0.178; in [10], -0.151; in [11] it was 1.56; in [15], 2.03; in [17], -0.127. In addition, the composite z-score was 0.0726 in [18], 0.241 in test [19] and 0.111 in test [20]. In addition, the z-score in [8] was -1.3 (inactive); in test [12], -0.463 (inactive); in test [13] it was -0.271 (inactive); in [14] it was -0.915 (inactive); in test [16], 0.688 (inactive).

As to `CN(C)CCCC[C@@H]1NC(=O)[C@H]2C[C@@H](C(=O)O)[C@@H](c3cccc(OCCO)c3)N2C1=O`, the composite z-score in test [1] is 0.794; in test [2] it was 1.13; in test [3] it was -0.0238; in [4] it was 0.105; in test [5], 0.146; in [6], 0.212. Also, the composite z-score in test [7] amounted to 1.44; in test [9], 0.547; in test [10] it was 0.0374; in test [11], 1.4; in test [15], 2.1; in [17], 0.495. In addition, the composite z-score was 1.19 in test [18], 0.87 in test [19] and 0.169 in test [20]. Moreover, the z-score in test [8] was 6.56 (inactive); in test [12], -0.733 (inactive); in test [13] it was -1.36 (inactive); in test [14], 0.102 (inactive); in test [16] it was 0.579 (inactive).

`[N-]=[N+]=NCc1ccccc1C[C@]1(C(=O)N2CCCCC2)N=C(c2ccc(OCCCO)cc2)O[C@H]1c1ccccc1`: the composite z-score in test [1] was 0.393; in [2] it was 0.449; in [3], -0.0165; in [4], 0.39; in [5], 1.07; in test [6], 0.618. For the same compound, the composite z-score in test [7] was found to be 0.849; in test [9], 0.485; in test [10], 0.0722; in [11], 0.762; in [15] it was 2.46; in [17], 0.124. The composite z-score is 0.0914 in [18], 0.344 in test [19] and -0.125 in [20]. Also, the z-score is -4.27 (inactive) in [8]; 0.202 (inactive) in test [12]; -1.1 (inactive) in test [13]; 22.5 (active) in test [14]; 1.31 (inactive) in [16].

As for `C=C(COC)C(=O)CC[C@@H](OC(C)=O)c1ccc(OCCO)cc1`, the composite z-score in test [1] is 0.266; in test [2] it was 1.48; in [3] it was -0.107; in test [4], 0.432; in [5] it was 0.297; in test [6], -0.239. Moreover, the composite z-score was 0.835 in [7]; -0.25 in test [9]; 0.347 in [10]; 1.07 in [11]; 0.276 in test [15]; -0.159 in test [17]. Also, the values for the composite z-score in test [18], in test [19] and in test [20] were 0.482, 0.512 and -0.21, respectively. Also, the z-score in test [8] was -0.556 (inactive); in test [12], 0.0756 (inactive); in test [13], -2.44 (inactive); in test [14], -0.056 (inactive); in [16], -0.0345 (inactive).

For the compound `CC(C)CNC(=O)[C@@H]1c2ccccc2C(=O)N(Cc2ccccc2)[C@H]1c1ccc(CO)cc1`, the composite z-score in test [1] was 1.12; in test [2] it was 0.886; in [3], 0.0173; in test [4], -0.0403; in [5], -1.04; in [6], 0.935. Moreover, the composite z-score in test [7] was 0.76; in test [9], -0.469; in test [10], -0.118; in test [11] it was 0.586; in test [15] it was 3.22; in [17], -0.188. Also, the values for the composite z-score in test [18], in [19] and in test [20] were -0.731, -0.677 and -0.189, respectively. Also, the z-score is -0.504 (inactive) in [8]; -0.416 (inactive) in test [12]; 0.138 (inactive) in [13]; -0.895 (inactive) in test [14]; -0.73 (inactive) in [16].

As for `COc1ccc([Si](C)(C)[C@H]2[C@H](CCO)O[C@@]3(C(=O)N(Cc4ccc(N5CCOC5=O)cc4)c4ccccc43)[C@@H]2C)cc1`, the composite z-score was 0.173 in test [1]; 0.306 in test [2]; -0.137 in [3]; 0.034 in test [4]; -0.0425 in test [5]; 1.11 in test [6]. The composite z-score in [7] is 0.664; in test [9] it was -0.083; in test [10], -0.0994; in [11], 1.06; in test [15], 1.27; in [17] it was -0.139. Besides, the composite z-score in [18] was 0.0178; in test [19], 0.287; in test [20] it was -0.315. In addition, the z-score in test [8] was -4.39 (inactive); in [12] it was 3.62 (inactive); in test [13], 0.623 (inactive); in [14], 35.9 (active); in test [16], 0.816 (inactive).

Consider `CCCC[C@@H](O)C1=C(COC)Cn2c(=O)n(-c3ccccc3)c(=O)n2[C@H]1CO`, for which the composite z-score in test [1] was -0.306; in test [2] it was -0.191; in [3], -0.226; in [4], 0.13; in test [5] it was -0.167; in test [6] it was -0.43. In addition, the composite z-score is -0.336 in test [7]; -0.292 in test [9]; -0.236 in test [10]; -0.0379 in test [11]; -0.0333 in test [15]; -0.246 in [17]. In addition, the composite z-score in test [18] was -0.102; in [19] it was -0.62; in [20], -0.203. In addition, the z-score in test [8] was -1.12 (inactive); in test [12], -1.48 (inactive); in test [13], -1.13 (inactive); in [14] it was -0.721 (inactive); in [16] it was 2.84 (inactive).

On to `[N-]=[N+]=NCc1ccccc1C[C@]1(C(=O)NCc2ccccc2)N=C(c2ccc(OCCCO)cc2)O[C@H]1c1ccccc1CN=[N+]=[N-]`, for which the composite z-score in test [1] was 1.79; in test [2], 0.227; in [3] it was 0.14; in test [4], 0.0819; in [5], 1.13; in test [6] it was 1.73. The composite z-score in test [7] is 1.16; in test [9], 0.654; in [10], -0.082; in test [11], 1.37; in test [15] it was 3.25; in test [17], -0.106. Also, the composite z-score is -0.243 in test [18], 0.561 in [19] and 0.0506 in test [20]. Also, the z-score in test [8] was 0.976 (inactive); in [12] it was 1.27 (inactive); in [13], 0.736 (inactive); in [14], 22.6 (active); in test [16], 1.79 (inactive).
